Assay outcomes as filed in PubChem.
TrxR1 substrate: substrates of rat thioredoxin reductase 1. purified TrxR1 substrate turnover, NADPH consumption readout. 390,000 tested, 0.01% active. O89049. Potency, µM (doses to about 114 µM), without a hit: at the top dose activity change, negative = substrate turnover; further: nearly all actives have a fitted effect of over 50% in size
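Rat TrxR1, dispensed at 90 nM, was prereduced with 400 uM NADPH (final) for 5 min at ~22 deg C, then incubated with compound 15 min before 400 uM selenite. A first-read NADPH fluorescence drop versus no-compound background flagged substrates.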
rTrxR1 inhibitor: rat TrxR1 inhibition; O89049; recombinant rTrxR1, NADPH fluorescence consumption, selenite substrate; Potency, µM (doses to about 114 µM), without a hit: at the top dose activity change, negative = inhibition, hits mostly inhibitors; 390,000 tested, 1% active; further: nearly all actives have a fitted effect of over 65% in size
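Rat TrxR1 (90 nM in the dispensed reagent) was pre-reduced with 400 uM NADPH for 5 min at room temperature, then incubated with compound for 15 min. After 400 uM selenite was added, NADPH fluorescence (Ex 340/Em 450 nm) was followed for 8 min.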
Sfp PPTase inh: Sfp phosphopantetheinyl transferase inhibition; Biochemical Sfp PPTase activity, qHTS; Potency, µM, for inactives: largest response in the series, negative = inhibition, usual class: inhibitors; 310,000 tested, 3.5% active; AID 1490;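 further: the enzyme is Sfp with the accession as filed and its product quenches rhodamine fluorescence; 0% = enzyme reaction without inhibitor and -100% = no enzyme wells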
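Buffer: 50 mM Hepes-Na pH 7.6, 10 mM MgCl2, 0.01% Nonidet P-40, 0.01% BSA. Enzyme 15 nM, pre-exposed to compound 15 min; substrates then added and fluorescence change tracked over 30 min.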
VDR inhibitor: blocks the human vitamin D receptor. P11473. VDR-SRC2-3 peptide fluorescence polarization, 2 h. Potency, µM, inactives show max response, negative = inhibition, actives largely listed as inhibitors. 400,000 tested, 0.93% active. AID 504847
Target sequence (P11473 whole entry, looked up): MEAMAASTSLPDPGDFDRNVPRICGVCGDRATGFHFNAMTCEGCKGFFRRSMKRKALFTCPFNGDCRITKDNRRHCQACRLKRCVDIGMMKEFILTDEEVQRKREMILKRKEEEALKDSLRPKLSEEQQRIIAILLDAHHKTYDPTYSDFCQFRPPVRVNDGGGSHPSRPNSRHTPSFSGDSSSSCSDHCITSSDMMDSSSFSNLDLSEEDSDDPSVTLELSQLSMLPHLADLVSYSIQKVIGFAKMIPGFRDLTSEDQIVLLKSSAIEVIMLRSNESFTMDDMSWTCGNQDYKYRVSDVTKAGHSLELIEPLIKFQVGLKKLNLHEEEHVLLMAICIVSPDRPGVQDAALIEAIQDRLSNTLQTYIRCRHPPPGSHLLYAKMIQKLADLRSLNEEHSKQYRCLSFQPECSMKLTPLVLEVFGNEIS
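Compounds are added to VDR with labelled SRC2-3 coactivator peptide and held 2 h at room temperature. Inhibition of the VDR–peptide interaction is then read as a change in fluorescence polarization.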
GCN5L2 inh: GCN5L2 (KAT2A) acetyltransferase inhibition. Potency, µM (doses to about 58.9 µM), inactives show at the highest dose activity change, negative = inhibition, usual class: inhibitors. Q92830. AID 504327. GCN5L2 HAT assay, ThioGlo1 CoA-SH fluorescence. 390,000 tested, 0.21% active
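qHTS, 1536-well. 20nM enzyme, pH 7.5 HEPES/EDTA/Tween-20 buffer; 15 min compound preinc., RT. Start: 75uM H3(1-25), 70uM AcCoA, 50uM ThioGlo1. Read Ex340/Em540 at t=0 (autofluorescence flag) and t=20 min.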
GLS inh: blocks human kidney-isoform glutaminase activity | O94925 | GLS enzymatic activity, qHTS titration | 410,000 tested, 0.21% active | AID 624170 | Potency, µM (highest dose often 45.5 µM), without a hit: at the top dose activity change, negative = inhibition, hits mostly inhibitors
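Coupled fluorescence readout: glutamate oxidase/HRP/Amplex Red detect glutamate formed by hKGA from L-glutamine (1 mM solution added). Buffer 45 mM KH2PO4 pH 8.2, 0.02% Tween-20; reads at t0 and 30 min RT.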
* = called active by the depositor; ! = not confirmed by another sample; [ ] = another dose, or the depositor's remark. Hits are enriched below; roughly 3.8% of the tested compounds scored in any of these assays. The call rests on the fitted dose curve; in most records, active means well fitted curve in the direction sought with a large enough effect; inconclusive means small, poorly fitted or top-dose-only effect, or another doubt; inactive means no such curve, though single readings can be large; an effect the other way counts as inactive or inconclusive. Unless noted, on the % scale 0 is the no-effect control and ±100 the full control effect; potency means the concentration at half of the fitted maximal effect.

How did CN(C)C(=O)Oc1ccc(OCc2n(C)c3ccccc3[n+]2C)cc1 do in these assays?
TrxR1 substrate: 0%; rTrxR1 inhibitor: 14%; Sfp PPTase inh: 2%; VDR inhibitor: 6%; GCN5L2 inh: -5%; GLS inh: 8%

How did N[C@@H](Cc1cc(I)c(O)c(I)c1)C(=O)O do in these assays?
TrxR1 substrate: -3%; rTrxR1 inhibitor: 13µM*; Sfp PPTase inh: inconclusive; VDR inhibitor: inconclusive; GCN5L2 inh: inconclusive; GLS inh: 53%

How did CCSc1cc(C2C(C#N)=C(N)Oc3n[nH]c(C)c32)c(C)o1 (configuration not stated) do in these assays?
TrxR1 substrate: -5%[57.1 µM]; rTrxR1 inhibitor: inconclusive; Sfp PPTase inh: -28%; VDR inhibitor: -22%; GCN5L2 inh: -1%; GLS inh: 30%

How did CN1C(CC(=O)c2ccccc2)CCCC1CC(O)c1ccccc1 (configuration not stated) do in these assays?
TrxR1 substrate: 10%; rTrxR1 inhibitor: 18%; Sfp PPTase inh: 7%; VDR inhibitor: 89µM*!; GCN5L2 inh: 10%; GLS inh: 4%

What do the screens show for `COC(=O)C1=C(c2ccc3ccccc3c2)C[C@@H]2CC[C@H]1N2C(=O)NCCCOC(C)C`?
TrxR1 substrate: 1%[57.1 µM]; rTrxR1 inhibitor: 0%[57.1 µM]; VDR inhibitor: -8%; GCN5L2 inh: -6%; GLS inh: -1%

Results for CCOC(=O)c1sc(/N=C/c2c(O)n(-c3ccccc3)c(=O)[nH]c2=O)c(C#N)c1C ?
TrxR1 substrate: 0%[57.1 µM]; rTrxR1 inhibitor: inconclusive; Sfp PPTase inh: 50µM*; VDR inhibitor: inconclusive; GCN5L2 inh: 3%; GLS inh: 56%

What do the screens show for `Oc1ccccc1O`?
TrxR1 substrate: 14%[57.1 µM]; rTrxR1 inhibitor: inconclusive; VDR inhibitor: -22%; GCN5L2 inh: -7%; GLS inh: inconclusive

How did C[C@]12CC[C@@H]3c4ccc(O[C@@H]5O[C@H](C(=O)O)[C@@H](O)[C@H](O)[C@H]5O)cc4CC[C@H]3[C@@H]1C[C@@H](O)[C@@H]2O do in these assays?
TrxR1 substrate: -3%; rTrxR1 inhibitor: -15%; Sfp PPTase inh: 79µM*; VDR inhibitor: -14%; GCN5L2 inh: -15%; GLS inh: 5%

How did O=C1NC(=O)N(c2cccc(Cl)c2)C(=O)/C1=C\c1ccc(Sc2nc3ccccc3[nH]2)o1 do in these assays?
TrxR1 substrate: 5%; rTrxR1 inhibitor: 8.9µM*; Sfp PPTase inh: 40µM*; VDR inhibitor: inconclusive; GCN5L2 inh: inconclusive; GLS inh: -20%

How did O=C(CN1CCOCC1)c1cccc2ccccc12 do in these assays?
TrxR1 substrate: -3%; rTrxR1 inhibitor: 18µM*; Sfp PPTase inh: 40µM*; VDR inhibitor: -20%; GCN5L2 inh: -6%; GLS inh: 2%

How did N#C/C(=C\c1ccc(O)c(O)c1)C(N)=S do in these assays?
Sfp PPTase inh: 0.18µM*

Results for CCCCOc1nc2ccccc2c(=O)n1-c1ccccc1 ?
TrxR1 substrate: 5%; rTrxR1 inhibitor: 13%; Sfp PPTase inh: inconclusive; VDR inhibitor: -27%; GCN5L2 inh: -8%; GLS inh: -2%

How did COc1ccc(C[C@H]2NC[C@H](O)[C@@H]2OC(C)=O)cc1 do in these assays?
Sfp PPTase inh: -9%; VDR inhibitor: 35µM*; GCN5L2 inh: -5%

What do the screens show for `CCCCCn1c(N)c(C(=O)NCc2cccs2)c2nc3ccccc3nc21`?
TrxR1 substrate: 88%; rTrxR1 inhibitor: 82%; Sfp PPTase inh: -5%; VDR inhibitor: inconclusive; GCN5L2 inh: -19%; GLS inh: -6%

Results for Cn1c(O)c(C(=Nc2ccccc2)SCc2ccccc2Cl)c(=O)n(C)c1=O ?
TrxR1 substrate: 11%[57.1 µM]; rTrxR1 inhibitor: 0%[57.1 µM]; Sfp PPTase inh: 40µM*; VDR inhibitor: -1%; GCN5L2 inh: -16%; GLS inh: 18%

What do the screens show for `Cc1ccc2nsnc2c1-n1c(C)nc2ccccc2c1=O`?
TrxR1 substrate: -7%; rTrxR1 inhibitor: 2%; Sfp PPTase inh: 2%; VDR inhibitor: -6%; GCN5L2 inh: -3%; GLS inh: 3%

What do the screens show for `CCOP(=S)(OCC)SCC(=O)NC(C)(CC)C(=O)O` (configuration not stated)?
TrxR1 substrate: -5%; rTrxR1 inhibitor: 4%; Sfp PPTase inh: -17%; VDR inhibitor: -3%; GCN5L2 inh: -13%; GLS inh: -2%

Results for CC(=NCCc1ccccc1)c1c(O)n(C)c(=O)n(C)c1=O ?
TrxR1 substrate: 2%; rTrxR1 inhibitor: 16%; Sfp PPTase inh: 15%; VDR inhibitor: 3%; GCN5L2 inh: -17%; GLS inh: -11%

How did O=C(c1cc2ccccc2oc1=O)N1CCC2(CC1)OCCO2 do in these assays?
TrxR1 substrate: -14%; rTrxR1 inhibitor: inconclusive; Sfp PPTase inh: 1%; VDR inhibitor: -12%; GCN5L2 inh: -21%; GLS inh: 1%

Results for CCOC(=O)CNC(=O)N1Cc2cc(-c3cccc(F)c3)ccc2-n2nncc2C1 ?
GLS inh: 2%

How did CC1C(=O)OC2O[C@]3(C)CC[C@H]4C(C)CCC1[C@]24OO3 (some centres not stated) do in these assays?
Sfp PPTase inh: -13%; VDR inhibitor: -10%; GCN5L2 inh: 11%

How did COc1ccccc1-n1c(O)c(/C=N/NC(=S)Nc2ccccc2)c(=O)[nH]c1=S do in these assays?
TrxR1 substrate: 2%; rTrxR1 inhibitor: 10µM*; Sfp PPTase inh: 10µM*; VDR inhibitor: inconclusive; GCN5L2 inh: -6%; GLS inh: 26%

Results for C=CCN1C(=O)/C(=C/c2cccs2)C(=O)NC1=S ?
TrxR1 substrate: -11%; rTrxR1 inhibitor: 10µM*; Sfp PPTase inh: 20µM*; VDR inhibitor: inconclusive; GCN5L2 inh: 29%; GLS inh: -11%

What do the screens show for `Cl.Cl.Cl.Cl.Cl.Cl.N.N.N.N.NNNNN.NNNNN.O.O.[Ru].[Ru].[Ru]`?
Sfp PPTase inh: 50µM*; VDR inhibitor: inconclusive; GCN5L2 inh: inconclusive

How did Cc1ccc(-n2c(O)c(/C=N/N3CCOCC3)c(=O)[nH]c2=S)cc1 do in these assays?
TrxR1 substrate: -22%; rTrxR1 inhibitor: -28%; Sfp PPTase inh: inconclusive; VDR inhibitor: -13%; GCN5L2 inh: 33%; GLS inh: 30%

Results for CN1CCc2cc3c(c4c2[C@H]1Cc1ccccc1-4)OCO3 ?
Sfp PPTase inh: 6%; VDR inhibitor: 1%; GCN5L2 inh: -5%

Results for COc1cc(OC)c(OC)cc1/C=C1\C(=O)NC(=O)N(Cc2ccccc2)C1=O ?
TrxR1 substrate: 4%[57.1 µM]; rTrxR1 inhibitor: inconclusive; Sfp PPTase inh: -14%; VDR inhibitor: -14%; GCN5L2 inh: -10%; GLS inh: 8%

What do the screens show for `O=C1NC(=O)N(c2ccccc2)C(=O)/C1=C/c1ccc(Sc2ccccc2)o1`?
TrxR1 substrate: -4%; rTrxR1 inhibitor: 14µM*; Sfp PPTase inh: 22µM*; VDR inhibitor: inconclusive; GCN5L2 inh: 24%; GLS inh: 17%
